According to PubChem BioAssay AID720706 (Broad Institute, 2013):
Out of some 350,000 compounds screened, about 5,500 (1.6%) were called active.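 The calls were made as follows: active = significant combined selectivity score with lowered wild-type GFP, culture density cut under 30%, mutant RFP and density less affected; inactive = any of these conditions unmet.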 This excerpt belongs to a sample that is enriched for actives.

Assay: GFP drop in mixed WT/humanized-ribosome E. coli culture – GFP/RFP fluorescence, OD600, single point, bacterial rRNA inhibitor project, primary screen (AID 720706)
Settings: E. coli WT GFP vs humanized-ribosome RFP mutants, 24 h; GFP signal change (wild-type ribosome): stronger effect = lower value, DMSO median 0, no signal -100; OD600 change: measured here: OD600 growth, DMSO median 0, no signal -100; RFP signal change: measured here: RFP humanized mutant strains, DMSO median 0, no signal -100, concentration not given here
With `O=C(Nc1ccc(Cl)cc1)C1c2cccc[n+]2CC(=O)N1Cc1ccc2c(c1)OCO2` (stereo not given) the GFP signal change (wild-type ribosome) was 4.36% (inactive), the OD600 change was 0.665% and the RFP signal change was -2.94%. For `CC(=O)Nc1ccc(NC(=O)CSc2nnnn2-c2ccccc2F)cc1`, the GFP signal change (wild-type ribosome) was 4.89% (inactive), the OD600 change was 2.23% and the RFP signal change was -0.743%. For `CCC(=O)N1CC(=O)N2[C@H](CO)[C@@H](c3ccc(-c4ccc(C(=O)N(C)C)cc4)cc3)[C@@H]2C1`, the GFP signal change (wild-type ribosome) was -0.311% (inactive), the OD600 change was -1.8% and the RFP signal change was 0.455%. In the case of `CCCNC(=O)N(C)C[C@H]1Oc2ncc(-c3cccc(C#N)c3)cc2C(=O)N([C@@H](C)CO)C[C@@H]1C`, the GFP signal change (wild-type ribosome) is reported as 6.13% (inactive), the OD600 change is reported as 2.48% and the RFP signal change is reported as 4.15%. In the case of `CC1CCCN(c2ccc(C(=O)NCCc3ccccc3)cn2)C1` (stereo not given), the GFP signal change (wild-type ribosome) is reported as -19.9% (active), the OD600 change is reported as -8.59% and the RFP signal change is reported as 0.765%. In the case of `CC(=O)C12CC(C)=C(C)CC1CC1C3CCC4=CC(=O)CCC4(C)C3CCC12C` (stereo not given), the GFP signal change (wild-type ribosome) is reported as -17.6% (active), the OD600 change is reported as 7.85% and the RFP signal change is reported as 5.44%. With `O=C(CC1CC1)N1[C@@H](CO)[C@H](c2ccccc2)C12CN(Cc1cccnc1)C2` the GFP signal change (wild-type ribosome) was 1.16% (inactive), the OD600 change was -2.09% and the RFP signal change was 1.37%. For `O=C(C1CCC1)N1CC2(C1)[C@H](c1ccccc1)[C@H](CO)N2Cc1nccs1`, the GFP signal change (wild-type ribosome) was 2.78% (inactive), the OD600 change was 3.6% and the RFP signal change was -2.04%. In the case of `O=C(N[C@@H](Cc1ccccc1)C(=O)OCc1ccccc1)c1nc[nH]c1C(=O)NC1CCNCC1`, the GFP signal change (wild-type ribosome) is reported as -20.9% (active), the OD600 change is reported as -8.38% and the RFP signal change is reported as -3.23%. With `COc1cccc(C(=O)N2C[C@@H]3[C@H](c4ccccc42)[C@H](CO)N3Cc2ccccc2F)c1` the GFP signal change (wild-type ribosome) was -8.84% (inactive), the OD600 change was -21.6% and the RFP signal change was 1.94%. With `CC(=O)N1[C@@H]2c3ccc(-c4ccccc4)c(=O)n3C[C@@H]2[C@@H](CO)[C@@H]1C(=O)NCc1ccccc1F` the GFP signal change (wild-type ribosome) was 1.92% (inactive), the OD600 change was 0.235% and the RFP signal change was 0.825%. In the case of `O=C(C[C@H]1CC[C@H]2[C@@H](COC[C@@H](O)CN2S(=O)(=O)c2ccc(Cl)cc2)O1)NCCN1CCCCC1`, the GFP signal change (wild-type ribosome) is reported as 0.039% (inactive), the OD600 change is reported as 1.47% and the RFP signal change is reported as -0.478%. For `Cc1cc(C)n(S(=O)(=O)c2cccc([N+](=O)[O-])c2)n1`, the GFP signal change (wild-type ribosome) was 5.54% (inactive), the OD600 change was 9.05% and the RFP signal change was 1.61%. In the case of `CCOc1ccc(-c2nc(N)ncc2-c2ccccc2OC)c(O)c1`, the GFP signal change (wild-type ribosome) is reported as -28.9% (active), the OD600 change is reported as -3.55% and the RFP signal change is reported as -5.66%. In the case of `COc1ccc(-n2cnnc2SCC(=O)Nc2cccc(S(N)(=O)=O)c2)cc1`, the GFP signal change (wild-type ribosome) is reported as 5.58% (inactive), the OD600 change is reported as 7.26% and the RFP signal change is reported as -1.5%. With `Cc1c(C(=O)NCCN2CCOCC2)sc2nc(-c3ccc(F)cc3)cn12` the GFP signal change (wild-type ribosome) was -16.9% (active), the OD600 change was -2.55% and the RFP signal change was 3.25%. With `C[C@@H]1CCCCO[C@@H](CN(C)C(=O)Cc2ccccc2)[C@H](C)CN([C@H](C)CO)C(=O)c2cc(NC(=O)Cc3ccccc3)ccc2O1` the GFP signal change (wild-type ribosome) was -4.58% (inactive), the OD600 change was -13.8% and the RFP signal change was -0.346%. With `COCC(=O)N1CC(=O)N2[C@H](CO)[C@@H](c3ccc(C#CC4CCCCC4)cc3)[C@@H]2C1` the GFP signal change (wild-type ribosome) was -1.52% (inactive), the OD600 change was -39.4% and the RFP signal change was 13.9%. With `O=C(Nc1ccc(F)cc1)N1CCCC(c2nc3c(nnn3Cc3ccccc3Cl)c(=O)[nH]2)C1` (stereo not given) the GFP signal change (wild-type ribosome) was 5.54% (inactive), the OD600 change was 16.4% and the RFP signal change was 5.16%. With `O=C(Nc1ccccc1)N1CCCCN2[C@H](CO)[C@@H](c3ccc(-c4ccccc4F)cc3)[C@H]2C1` the GFP signal change (wild-type ribosome) was -59.5% (inactive), the OD600 change was -71.8% and the RFP signal change was -17.2%. For `C[C@@H]1CN([C@H](C)CO)S(=O)(=O)c2ccc(C#CC(C)(C)O)cc2O[C@@H]1CN(C)Cc1ccccc1`, the GFP signal change (wild-type ribosome) was 1.3% (inactive), the OD600 change was -3.23% and the RFP signal change was -1.75%. In the case of `COc1ccc(NC(=O)Nc2ccc3c(c2)C(=O)N([C@H](C)CO)C[C@H](C)[C@@H](CN(C)Cc2ccccc2)OCCCC[C@H](C)O3)cc1`, the GFP signal change (wild-type ribosome) is reported as 2.43% (inactive), the OD600 change is reported as -11% and the RFP signal change is reported as 1.05%. With `Cn1c(SCC(=O)N2CCCCC2)nc2c(c1=O)SCC2` the GFP signal change (wild-type ribosome) was 5.14% (inactive), the OD600 change was -0.579% and the RFP signal change was -0.99%. For `O=C(c1cccc(S(=O)(=O)N2CCCCCC2)c1)N1CCN(Cc2ccccc2)CC1`, the GFP signal change (wild-type ribosome) was -2.42% (inactive), the OD600 change was -10.1% and the RFP signal change was 4.63%. With `CCNC(=O)c1cccc(NC(=O)C2CC(=O)N(CCc3ccccc3)C2)c1` (stereo not given) the GFP signal change (wild-type ribosome) was 8.73% (inactive), the OD600 change was 3.98% and the RFP signal change was 1.88%. With `CCCNC(=O)N(C)C[C@H]1Oc2ncc(-c3ccccc3F)cc2C(=O)N([C@@H](C)CO)C[C@H]1C` the GFP signal change (wild-type ribosome) was -0.164% (inactive), the OD600 change was 9.97% and the RFP signal change was 0.69%. In the case of `COCCNC(=O)/C(C#N)=C/c1cccc(OCc2ccccc2)c1`, the GFP signal change (wild-type ribosome) is reported as -27.3% (active), the OD600 change is reported as -3.28% and the RFP signal change is reported as -7.68%. For `Cn1cnc(S(=O)(=O)N2C[C@@H](O)COC[C@H]3O[C@H](CC(=O)N4CCN(c5ccccc5)CC4)CC[C@@H]32)c1`, the GFP signal change (wild-type ribosome) was 9.71% (inactive), the OD600 change was 22% and the RFP signal change was -0.0733%. In the case of `CCC(=O)N1[C@@H](CO)[C@H](c2ccc(-c3cccc(F)c3)cc2)[C@@H]1CNC(C)=O`, the GFP signal change (wild-type ribosome) is reported as -3.61% (inactive), the OD600 change is reported as 3.25% and the RFP signal change is reported as 2.12%. For `Cc1ccc(NC(=O)Nc2cc(-c3ccccc3)nn2C)cc1Cl`, the GFP signal change (wild-type ribosome) was -40.1% (active), the OD600 change was 5.55% and the RFP signal change was -13.4%.
